Among the data in PubChem BioAssay (NCI) are growth values, retold here.

The structures appear in SMILES notation. Several values for one entry are separate records, joined by “and”; a condition that tells them apart may be missing. Equal entries are not always repeated. The panel holds about 83,000 compounds, 20% with a hit somewhere; the sample as a whole holds those more often.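 Growth was measured after 48 h exposure to one concentration of compound in 96-well plates. Values under 10 count as active.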 Values without a mark were called inactive. Activity calls are given as the source filed them.

Among the test systems are T-47D breast; BT-549 breast; MDA-MB-435 melanoma; SW-620 colon; MCF7 breast; HCT-116 colon; HCC-2998 colon; KM12 colon.
Holding throughout (test): NCI-60 one-dose screen, 48 h (100 = growth as untreated, 0 = no growth, -100 = all killed)
Holding throughout (conditions): 10 µM unless noted

For `COc1ccc(C(=NNS(=O)(=O)c2ccc(C)cc2)c2ccccc2)cc1OC`, the growth is 90% in the test on T-47D breast; 112% with BT-549 breast; 106% with MDA-MB-435 melanoma; 101% in the test with SW-620 colon; 91.4% with MCF7 breast; 96.3% with HCT-116 colon. In addition, the results for the growth with HCC-2998 colon and with KM12 colon were 102% and 105%, respectively.
In the case of `CN1CCN(c2ccc(Nc3nc(NCCNS(=O)(=O)c4ccc5ccccc5c4)c4sccc4n3)cc2)CC1`, the growth was 55.2% in the test with T-47D breast; 86.7% in the test on BT-549 breast; 53.7% in the test with MDA-MB-435 melanoma; 35.2% with SW-620 colon; 32.9% in the test with MCF7 breast; 14.7% with HCT-116 colon. Also, the growth was 72.3% in the test on HCC-2998 colon and 86.7% in the test on KM12 colon.
Take `COc1ccc(C(C)=C(c2ccc(OCCN(C)C)cc2)c2ccc(OCCN(C)C)cc2)cc1`: the growth with T-47D breast was -60.6% (active); in the test with BT-549 breast, -27.3% (active); in the test on MDA-MB-435 melanoma, -75.7% (active); in the test on SW-620 colon, -65.8% (active); with MCF7 breast, -67.6% (active); in the test with HCT-116 colon it was -81% (active). In addition, the values for the growth in the test on HCC-2998 colon and with KM12 colon were -69.4% (active) and -8.05% (active), respectively.
Turning to `CCCCCN1C(=O)/C(=c2\sc3n(c2=O)C2C(NN=3)N(CC)C(=O)N2CC)c2cccc(C)c21` (stereo not given), the growth was 44% in the test on T-47D breast; 68% in the test on BT-549 breast; -13.6% (active) with MDA-MB-435 melanoma; 43.5% with SW-620 colon; 18.2% with MCF7 breast; 32.3% in the test with HCT-116 colon. Besides, the growth is 86% with HCC-2998 colon and 26.6% in the test with KM12 colon.
In the case of `Nc1ncc(-c2ccc3ncnc(NCc4ccccc4)c3c2)cn1`, the growth is 15% in the test with T-47D breast; 34.5% with BT-549 breast; 65.1% in the test on MDA-MB-435 melanoma; 73.7% in the test on SW-620 colon; 19.3% in the test on MCF7 breast; 66.5% with HCT-116 colon. Further, the growth was 59.8% in the test with HCC-2998 colon and 72.1% in the test with KM12 colon.
Consider `O=S(=O)(Oc1ccc(-c2cn3ccoc3n2)cc1)C1CCCCC1`, for which the growth in the test on T-47D breast is 95.7%; with BT-549 breast, 125%; in the test with MDA-MB-435 melanoma, 98.6%; with SW-620 colon, 103%; in the test with MCF7 breast, 87%; in the test on HCT-116 colon, 89.3%. For the same molecule, the growth in the test with HCC-2998 colon was 113%; in the test with KM12 colon, 103%.
Regarding `Cc1cc2nc(C(Cl)Cl)nc(-c3ccc(S(=O)(=O)N(C)C)cc3)n2n1`, the growth in the test with T-47D breast was 69.8%; with BT-549 breast it was 38.5%; with MDA-MB-435 melanoma, 47%; in the test with SW-620 colon it was 18.2%; with MCF7 breast, 62.1%; in the test on HCT-116 colon, 18.2%. Moreover, the growth is 47.6% in the test with HCC-2998 colon and 39.1% in the test with KM12 colon.
In the case of `CCCCCCCCCC(=O)NC(C)(C)C(=O)N1CCC[C@H]1C(=O)N[C@@H](CC(C)C)C(=O)N[C@@](C)(CC)C(=O)N[C@@H](CCC(N)=O)C(=O)N[C@H](CCC(N)=O)C(=O)NC(C)(C)C(=O)NC(C)(C)C(=O)N[C@@H](CCC(N)=O)C(=O)N[C@H](CC(C)C)C(=O)N[C@H](CO)CC(C)C`, the growth with T-47D breast was -34.9% (active) and -12.9% (active); with BT-549 breast, -84.8% (active) and -76.9% (active); in the test on MDA-MB-435 melanoma, -60.3% (active) and -95.4% (active); with SW-620 colon it was -83.6% (active) and -50.6% (active); in the test with MCF7 breast it was -83.8% (active) and -76.9% (active); with HCT-116 colon it was -67.5% (active) and 1.05% (active). The growth was -89.2% (active) and -59.5% (active) in the test on HCC-2998 colon; -89.6% (active) and -89.8% (active) with KM12 colon.
In the case of `C#C[C@]1(O)CC[C@H]2[C@@H]3CC=C4c5sc(Nc6cc(C)cc(C)c6)nc5CC[C@]4(C)[C@H]3CC[C@@]21C`, the growth with T-47D breast was 33.8%; with BT-549 breast, -4.65% (active); in the test with MDA-MB-435 melanoma, 20.7%; in the test on SW-620 colon, -20.1% (active); in the test on MCF7 breast it was -52.5% (active); with HCT-116 colon it was 12.5%. The growth in the test with HCC-2998 colon was 40.2%; in the test with KM12 colon it was -7.08% (active).
In the case of `N#C/C(=C\c1ccc(-c2ccc(Cl)c(Cl)c2)o1)C(=O)Nc1ncc(Cc2ccc(Cl)cc2)s1`, the growth in the test on T-47D breast was 17.9%; in the test on BT-549 breast, 42.1%; in the test on MDA-MB-435 melanoma it was 26.9%; in the test on SW-620 colon, 10.8%; with MCF7 breast, 58.7%; in the test with HCT-116 colon, 9.52% (active). The growth in the test on HCC-2998 colon is 81.8%; with KM12 colon, 19.6%.
For `CC(C)(O)c1cncc(-c2ccc3ncc(C#N)c(N4CCc5cc(F)c(Cl)cc54)c3c2)c1`, the growth is 2.88% (active) in the test with T-47D breast; 2.34% (active) in the test with BT-549 breast; 17.9% in the test with MDA-MB-435 melanoma; 26.6% in the test with SW-620 colon; 8.93% (active) in the test on MCF7 breast; 24.8% with HCT-116 colon. Also, the growth was 18.7% with HCC-2998 colon and 34.3% in the test with KM12 colon.
As for `O=[N+]([O-])c1ccc(NC(=S)NNC(=S)Nc2ccc(Br)cc2)cc1`, the growth was 73.3% with T-47D breast; 103% in the test with BT-549 breast; 99% in the test with MDA-MB-435 melanoma; 91.1% in the test on SW-620 colon; 70.1% in the test on MCF7 breast; 90.6% in the test on HCT-116 colon. Moreover, the growth was 53.7% with HCC-2998 colon and 55.4% in the test with KM12 colon.
Consider `C#CCOc1ccccc1C(OC(=O)c1ccccc1)C(=O)NC(C)(C)C(C)(C)C` (stereo not given), for which the growth was 73.5% in the test with T-47D breast; 85% in the test with BT-549 breast; 96.2% in the test on MDA-MB-435 melanoma; 96.9% in the test on SW-620 colon; 79.9% with MCF7 breast; 60.5% in the test with HCT-116 colon. In addition, the growth in the test with HCC-2998 colon is 96.1%; in the test on KM12 colon, 92.7%.
For `CC1(C)CC[C@]23CC[C@]4(C)[C@H](CC[C@@H]5[C@@]6(C)CC[C@H](N)C(C)(C)[C@@H]6CC[C@]54C)[C@H]2[C@H]1OC3`, the growth was 88.1% in the test on T-47D breast; 88.9% with BT-549 breast; 90.6% in the test with MDA-MB-435 melanoma; -44.3% (active) in the test with SW-620 colon; -8.5% (active) in the test with MCF7 breast; -82.7% (active) in the test with HCT-116 colon. Besides, the results for the growth in the test on HCC-2998 colon and with KM12 colon were -15.9% (active) and 18%, respectively.
For `CN1CCN(Cc2ccc(NC(=O)c3cncc(C#Cc4cnc5ccc(OCCCS(C)(=O)=O)nn45)c3)cc2C(F)(F)F)CC1`, the growth in the test with T-47D breast was 16.2%; with BT-549 breast, -21.5% (active); in the test on MDA-MB-435 melanoma it was -22.7% (active); in the test with SW-620 colon, 1.18% (active); in the test with MCF7 breast it was -12.8% (active); with HCT-116 colon, 1.88% (active). The growth is -22% (active) in the test with HCC-2998 colon and -3.51% (active) in the test on KM12 colon.
